Source: PubChem BioAssay (National Center for Advancing Translational Sciences (NCATS))
In the library only some 17% were active in any assay of this set; here they are far more common.
ATXN2 expr inh – ATXN2 expression inhibition. Potency, µM (doses to about 57 µM), for the others: at the highest dose activity change, negative = inhibition, most hits filed as inhibitors. HEK-293 ATXN2-luciferase reporter, luminescence, 24 h. hit rate 0.72% among 360,000; also: % is scaled to controls: 0 for no effect and ±100 for the full control effect; nearly all actives have a fitted effect of over 55% in size
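qHTS (up to 57 uM final) was run with 24 h compound exposure of reporter cells at 37 °C. Each well was multiplexed: SteadyGlo luminescence measured ATXN2-luciferase expression after a fluorogenic Gly-Phe-AFC viability readout (25 uM final).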
TGFb SMAD3 inh – blocks TGF-b signaling. HepG2 CAGA-GFP TGF-b/SMAD3 reporter, GFP fluorescence, 18 h; TGF-beta stimulated, 500 pg/mL final. Potency, µM (series often up to 46.1 µM), for inactives: at the top dose activity, negative = inhibition, hits mostly inhibitors. hit rate 1.2% among 410,000. AID 588855; also: % is scaled to controls: 0 for no effect and ±100 for the full control effect; nearly all actives have a fitted effect of over 65% in size
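Inhibition was scored as loss of TGF-beta-induced (500 pg/mL final, 18 hours, 37 degrees C) GFP in HEPG2 cells carrying a CAGA-GFP reporter, in DMEM with 1% FBS. Well GFP was summed per cell; Activity was normalised to unstimulated and stimulated DMSO wells, then concentration-response fitting.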
HepG2 viability – counter-screen for TGF-b inhibitors: cytotoxicity in HepG2 cells; HepG2 CAGA-GFP viability, ATP luminescence, 18 h; Potency, µM (highest dose often 46.1 µM), for the others: top-dose activity change, negative = cytotoxicity, hits mostly cytotoxic; hit rate 0.76% among 410,000; AID 588856
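CellTiter-Glo luminescence gave cytotoxicity after 18 hours at 37 degrees C. The cells were HepG2 CAGA-GFP in 1% FBS DMEM, stimulated with 500 pg/mL TGF-beta after compound addition. %Activity was normalised to no-cell wells (complete cell-killing) and DMSO (no toxicity), and curves were fitted and classified.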
TDP1 cell noCPT – qHTS for Inhibitors of human tyrosyl-DNA phosphodiesterase 1 (TDP1): qHTS in cells in absence of CPT | Potency, µM (highest dose often 46.2 µM), for inactives: top-dose activity change, negative = growth inhibition, most hits filed as inhibitors | DT40 Tdp1-/- hTDP1 cells, no CPT, ATP luminescence, 48 h | AID 686978, 2013 | hit rate 15% among 420,000; also: % is scaled to controls: 0 for no effect and ±100 for the full control effect; nearly all actives have a fitted effect of over 55% in size
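Compound effects on proliferation are scored in DT40 Tdp1-/-;hTDP1 cells in the absence of CPT. ATP levels (CellTiter-Glo luminescence) are recorded after a ≥48 hr, 37 °C incubation.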
DT40 TDP1 CPT – DT40-hTDP1 cell growth loss with CPT; chicken DT40 Tdp1-/-;hTDP1 cells + 20 nM CPT, ATP luminescence, 48 h; hit rate 12% among 420,000; AID 686979; Potency, µM (top dose mostly 46.2 µM), for inactives: at the top dose activity change, negative = growth inhibition, hits mostly inhibitors; also: % is scaled to controls: 0 for no effect and ±100 for the full control effect; nearly all actives have a fitted effect of over 55% in size
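Chicken DT40 Tdp1-/- cells stably complemented with human TDP1 were seeded at 400 cells/well in medium containing 20 nM camptothecin, exposed to pin-transferred compounds, and grown at 37 °C for at least 48 hr. Viability was read as ATP luminescence.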
ATXN viability – viability counter-screen for ATXN expression inhibitors; AID 651635; hit rate 0.49% among 400,000; S2 cells (HEK-293 line with an ATXN2-luciferase reporter) viability, CellTiter-Fluor protease fluorescence, 24 h; Potency, µM (highest dose often 56.7 µM), actives largely listed as cytotoxic; also: nearly all actives have a fitted effect of over 40% in size
Starred values were filed as active, the others as inactive; i = inactive; ? = inconclusive; . = no result given; [ ] = another dose, or the depositor's remark. Calls follow the shape of the dose curve; as a rule, active = well fitted curve in the direction sought with a large enough effect; inconclusive = small, poorly fitted or top-dose-only effect, or another doubt; inactive = no such curve, though single readings can be large; an effect the other way counts as inactive or inconclusive. Potency is read from the fitted curve at half-maximal effect.

SMILES	ATXN2 expr inh	TGFb SMAD3 inh	HepG2 viability	TDP1 cell noCPT	DT40 TDP1 CPT	ATXN viability
CNC(=O)Oc1ccc2c(c1)[C@@]1(C)CCN(C)[C@@H]1N2C	.	.	.	-20%	-9%	i
COc1cc([N+](=O)[O-])c2ncccc2c1[N+](=O)[O-]	?	1%	-69%	4.6µM*	2.6µM*	?
C[C@]12CCC(=O)C=C1CCC1C2CC[C@@]2(C)C1CC[C@@H]2O (some centres not stated)	-1%	4%	1%	-24%	0%	i
CN1C(=O)/C(=C/C=C/c2ccco2)C(=O)NC1=S	3%	?	-11%	?	?	i
COC(=O)C1=C(c2ccc(F)cc2OCc2ccccc2)C[C@@H]2CC[C@H]1N2C(=O)NCc1ccc(F)cc1	?	-30%	-7%	?	?	?
CCOC(=O)c1c(C)n(CC(O)CN2CCOCC2)c2cc(Br)c(OC)cc12 (configuration not stated)	-9%	?	3%	?	15%	i
Cc1ccc2c(c1)[C@H]1[C@H](CO2)[C@H](c2ccccc2)[C@]2(C)C(=O)N(CC3CCCO3)CC(=O)N12 (some centres not stated)	2%	-5%	-3%	?	3%	i
CCOc1ccc(Nc2c(S(=O)(=O)c3ccc(C)cc3)cnc3ccc(F)cc23)cc1	8%	-15%	-33%	?	?	i
O=C1NC(=O)N(Cc2ccc(F)cc2)C(=O)/C1=C/c1cccs1	-15%	-29%	-3%	8.2µM*	12µM*	i
Cc1cccc(C)c1-n1nnnc1C(c1cccc2ccccc12)N1CCC2(CC1)C(=O)NCN2c1ccccc1 (configuration not stated)	7%	-46%	-22%	12µM*	18µM*	i
Cc1cc(N(CCCl)CCCl)ccc1C=NNC(=O)Cc1cc(=O)oc2cc(O)ccc12	-36%	-7%	-8%	?	12µM*	i
Cc1ccc(CN2CCN(Cc3ccccc3)CC2)cc1	2%	-3%	5%	11%	-9%	i
Cn1c(=O)n(C)c2cc(CNCCc3ccc(F)cc3)ccc21	-28%	?	-24%	26µM*	16µM*	?
COc1cc([C@@H]2c3cc4c(cc3[C@H](OC(C)=O)[C@H]3COC(=O)[C@@H]23)OCO4)cc(OC)c1OC	.	?	-14%	1.1µM*	1.1µM*	.
COC12c3ccccc3-c3ccccc3C1C(C(=O)O)C2C(=O)O (configuration not stated)	15%	-3%	6%	12%	-4%	i
Cc1ccc(C(=O)N2CCc3cc(CNC(=O)c4ccnn4C)ccc32)cc1	.	1%	-12%	9.2µM*	5.8µM*	.
COc1ccc(-c2c3c(=O)n(C)c(=O)n(C)c3c3n2-c2ccccc2NC3c2ccccc2OC)cc1 (configuration not stated)	-21%	?	-7%	15µM*	10µM*	i
Clc1cccc(CNCCc2c[nH]c3ccccc23)c1	-34%	-9%	-4%	?	?	i
COc1cc(CC(C)N)c(OC)cc1Br (configuration not stated)	?	.	.	28µM*	?	?
COc1cc(/C=C2\C(=O)NC(=O)N(c3ccccc3)C2=O)c([N+](=O)[O-])cc1OC	-16%	?	-1%	-7%	-6%	?
COC(=O)C1=C(c2cccc(OCc3ccccc3)c2)C[C@@H]2CC[C@H]1N2C(=O)NCCc1ccc(F)cc1	?	?	3%	16µM*	?	?
COc1ccc(C(=O)C2CCCN(CCc3ccccc3)C2)cc1OC (configuration not stated)	6%	2%	-18%	18µM*	?	i
CCOC(=O)C1(CCc2ccccc2)CCN(Cc2cccc3c2OCO3)CC1	-27%	-27%	-29%	9.2µM*	?	i
O=C1NC(=O)N(c2ccccc2)C(=O)/C1=C/C=C/c1ccco1	.	?	-98%	4.6µM*	4.6µM*	18µM*
CCC(C)(C)n1nnnc1C(c1cccs1)N1CC=C(c2ccc(F)cc2)CC1 (configuration not stated)	4%	-1%	-4%	?	23µM*	i
SMILES	ATXN2 expr inh	TGFb SMAD3 inh	HepG2 viability	TDP1 cell noCPT	DT40 TDP1 CPT	ATXN viability
O=C(NN=Cc1ccc(N(CCCl)CCCl)cc1)c1cccc([N+](=O)[O-])c1	?	-53%	-40%	?	?	?
CC(C)(C)c1cc(OC(=O)Cc2ccccc2)ccc1O	0%	?	-29%	-16%	-25%	?
O=[N+]([O-])c1ccccc1CN1CC=C(c2ccc(F)cc2)CC1	127%	?	-38%	?	23µM*	i
Cc1ccc(O)c(C(CCN(C(C)C)C(C)C)c2ccccc2)c1 (configuration not stated)	-1%	.	.	-17%	-10%	.
CC(C)CC1C(=O)N(Cc2cn(CC3CCCCC3)nn2)CCS(=O)(=O)N1Cc1ccc(-c2ccc(F)nc2)cc1 (configuration not stated)	?	-8%	-18%	18µM*	21µM*	?
CS(=O)(=O)c1ccc(C2=C(CNC(=O)c3ccncc3)[C@H]3CC[C@@H](C2)N3Cc2ccco2)cc1	2%	-3%	-11%	-3%	3%	i
Cc1oc2ccc(O)c(CN3CCCCCC3)c2c1C(=O)Nc1cccc(Cl)c1C	.	?	-18%	5.8µM*	3.7µM*	.
O=C(Oc1ccc2ccc(OC(=O)N3CCCCCC3)cc2c1)N1CCCCCC1	-11%	?	9%	21µM*	12µM*	?
CC1CCN(C(=O)Cn2c(=O)oc3cc(S(=O)(=O)N4CCCCC4)ccc32)CC1	7%	14%	52%	-21%	0%	i
CCCc1nc(SC)ncc1C(=O)Nc1ccc(Cl)cc1C(=O)c1ccccc1	-2%	-19%	-7%	23µM*	?	i
CSCCC(c1nnnn1Cc1ccccc1)N1CCC2(CC1)C(=O)NCN2c1ccccc1 (configuration not stated)	-24%	?	8%	21µM*	15µM*	?
COc1ccc(NC(=O)c2ccc(COCC(F)(F)C(F)F)cc2)cc1	8%	-2%	-6%	?	-25%	i
C[C@]12CC[C@H](O)C[C@H]1CC[C@@H]1[C@@H]2C[C@@H](O)[C@]2(C)[C@@H](C3=CC(=O)OC3)CC[C@]12O	?	10µM*	-56%	?	-13%	?
